The values below come from article PMC4336329 (PLoS ONE, 2015).

Out of some 310,000 compounds screened, about 14,000 (4.5%) showed an effect of 50% or more. Effects have a minus sign here. The list comes from a sample in which strong results are over-represented; it also holds similar structures and randomly drawn compounds.
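Also: peak tail current of the secondary pulse compared with the same well before compound.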

In the test the target is human ether-à-go-go-related gene (hERG) potassium channel (human, UniProt Q12809). As to the kind of experiment: primary screen, population patch clamp on CHO cells stably expressing hERG; higher = less effect of the substance.
Chain of human ether-à-go-go-related gene (hERG) potassium channel (Q12809 whole entry, looked up): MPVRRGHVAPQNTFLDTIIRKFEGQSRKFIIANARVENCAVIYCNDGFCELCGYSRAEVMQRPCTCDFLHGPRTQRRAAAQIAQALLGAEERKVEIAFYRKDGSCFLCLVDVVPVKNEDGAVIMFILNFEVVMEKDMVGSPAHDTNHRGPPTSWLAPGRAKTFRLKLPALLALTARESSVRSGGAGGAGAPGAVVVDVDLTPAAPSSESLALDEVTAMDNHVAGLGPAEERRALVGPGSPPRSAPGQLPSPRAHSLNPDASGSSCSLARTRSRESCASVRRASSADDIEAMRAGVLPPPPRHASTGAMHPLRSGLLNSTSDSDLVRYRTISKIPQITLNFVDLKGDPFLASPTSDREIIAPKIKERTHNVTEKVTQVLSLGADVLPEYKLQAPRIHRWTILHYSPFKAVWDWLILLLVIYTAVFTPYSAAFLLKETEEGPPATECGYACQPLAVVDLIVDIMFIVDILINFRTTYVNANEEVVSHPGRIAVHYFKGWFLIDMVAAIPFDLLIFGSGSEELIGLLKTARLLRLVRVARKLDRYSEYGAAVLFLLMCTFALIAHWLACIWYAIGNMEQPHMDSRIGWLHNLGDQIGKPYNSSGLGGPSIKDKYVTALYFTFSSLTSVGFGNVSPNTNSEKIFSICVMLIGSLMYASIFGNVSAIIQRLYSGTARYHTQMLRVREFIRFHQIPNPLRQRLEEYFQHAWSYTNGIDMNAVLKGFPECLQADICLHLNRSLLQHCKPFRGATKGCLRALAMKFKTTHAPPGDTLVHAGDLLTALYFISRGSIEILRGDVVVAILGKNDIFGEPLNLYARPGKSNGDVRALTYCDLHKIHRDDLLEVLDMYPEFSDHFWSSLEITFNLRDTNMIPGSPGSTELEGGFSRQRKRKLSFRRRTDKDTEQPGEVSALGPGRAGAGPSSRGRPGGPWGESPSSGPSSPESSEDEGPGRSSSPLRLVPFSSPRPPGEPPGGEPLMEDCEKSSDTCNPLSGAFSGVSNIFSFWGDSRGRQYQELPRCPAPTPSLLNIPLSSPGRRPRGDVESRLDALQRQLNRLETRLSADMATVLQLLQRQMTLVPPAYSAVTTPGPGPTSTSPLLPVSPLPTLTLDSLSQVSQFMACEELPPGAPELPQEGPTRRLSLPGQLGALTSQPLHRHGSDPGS
Turning to `CCOC(=O)N1CCC(NC(=O)c2cc3cc4cc(OC)ccc4nc3o2)CC1`, the “hERG current change (%, negative = inhibition) at 10uM” value is reported as -16.2%. Take `O=C1OCCN1CCNCc1cn(-c2ccc(F)cc2)nc1-c1ccccc1Cl`: the “hERG current change (%, negative = inhibition) at 10uM” value was -45.2%. With `Oc1ccc(Br)cc1CNc1cnc2ccccc2c1`, the “hERG current change (%, negative = inhibition) at 10uM” value was 16.4%.

For `COc1cc(/C=N/NC(=O)c2cccc(NC(=O)c3ccccc3Cl)c2)ccc1O`, the “hERG current change (%, negative = inhibition) at 10uM” value is reported as -55.6%.

In the case of `Cc1nn(Cc2ccc(F)cc2Cl)c(C)c1[N+](=O)[O-]`, the “hERG current change (%, negative = inhibition) at 10uM” value is -1.01%.

As for `O=c1c2[nH]c3ccccc3c2ncn1CCN1CCCCC1`, the “hERG current change (%, negative = inhibition) at 10uM” value is -45.6%.

With `COc1ccc(OCC(=O)Nc2c(C(=O)N(CCN(C)C)Cc3ccco3)oc3ccccc23)cc1`, the “hERG current change (%, negative = inhibition) at 10uM” value is -77%. With `Cc1cc(C)nc(NC2=NCC(=O)N2c2ccccc2Br)n1`, the “hERG current change (%, negative = inhibition) at 10uM” value is on record as 8.96%. The result for `COc1ccc(CN(CC(=O)NCc2ccc(F)cc2)C(=O)c2ccco2)cc1` reads -61.7%; that for `CCCCN(CC(=O)NC(C)(C)C)C(=O)C(=O)Nc1ccc2c(c1)OCCO2`, -0.704%; that for `CCN(CC)CCCn1c2c(c(SCC(=O)N3CCc4ccccc43)nc1=O)CCC2`, -78.6%. The result for `Cc1c(NC(=S)/C=C2\N(C)c3ccccc3C2(C)C)c(=O)n(-c2ccccc2)n1C` reads 0.171%. With `Clc1ccc(-c2ccn[nH]2)cc1`, the “hERG current change (%, negative = inhibition) at 10uM” value was 3.54%. The result for `CC(C)CNc1nc(Oc2ccc(=O)[nH]n2)nc(N2CCOCC2)n1` reads 7.99%.

As to `Cc1ccc(NCc2cccnc2)cc1`, the “hERG current change (%, negative = inhibition) at 10uM” value is 2.82%. On to `COc1ccc(C(O)P(=O)(OC2CCCCC2)c2ccc(N(C)C)cc2)cc1OC` (stereo not drawn), for which the “hERG current change (%, negative = inhibition) at 10uM” value is -7.44%. With `O=C(COc1ccccc1)Nc1ccc(Cl)cc1C(=O)c1ccccc1`, the “hERG current change (%, negative = inhibition) at 10uM” value was 6.83%. The result for `CC(C)CCN1CCC(n2nccc2NC(=O)c2ccc3c(c2)OCO3)CC1` reads -5.16%. The result for `CCOc1ccc(CNC(=S)NCc2ccc(OCC)cc2)cc1` reads 15.2%.

In the case of `O=C(NCCc1ccccc1)c1ccc2c(c1)OCCCO2`, the “hERG current change (%, negative = inhibition) at 10uM” value came to 17.4%. The result for `CCN(CC)C(=O)COC(=O)c1ccc(O)cc1` reads 7.43%; that for `Brc1ccc(CN2CCN(Cc3c[nH]c4ccccc34)CC2)cc1.O=C(O)C(=O)O`, -63.8%. The result for `O=C(Nc1ccc2c(c1)OCO2)c1ccc(N2C(=O)c3ccccc3C2=O)cc1` reads -5.61%; that for `CC(=O)N1CCc2cc(S(=O)(=O)NC(CC(C)C)C(=O)N3CCc4ccccc4C3)ccc21` (stereo not drawn), -26.8%. Regarding `COc1ccc(NC(=S)NCCSc2ccc(C)cc2)c(OC)c1`, the “hERG current change (%, negative = inhibition) at 10uM” value was 5.2%. The result for `O=C(CC1(O)C(=O)Nc2ccccc21)c1ccc(-n2cccc2)cc1` (stereo not drawn) reads 2.85%. The result for `Cn1c(-c2cccc3ccccc23)n[nH]c1=S` reads 21.9%; that for `Cc1cccc(CN2CCN(Cc3ccc(Cl)cc3)CC2)c1.O=C(O)C(=O)O`, -40%. The result for `CCN(CC)C(=O)c1n[nH]c(=O)c2ccccc12` reads 4%; that for `COc1ccc(C2c3[nH]c4ccccc4c3CCN2CCCn2cccn2)c(C)c1C` (stereo not drawn), -9.49%. For `CN(C)CCC#CC(O)(c1ccccc1)c1ccccc1`, the “hERG current change (%, negative = inhibition) at 10uM” value is on record as -32.1%. On to `CC(c1nc2ccccc2c(=O)[nH]1)N1CCN(C)CC1` (stereo not drawn), for which the “hERG current change (%, negative = inhibition) at 10uM” value was -5.2%. The result for `COc1ccc(OC)c(S(=O)(=O)NC(C)c2ccc(-n3ccnc3)cc2)c1` (stereo not drawn) reads -25.1%; that for `O=C1CNC(=O)/C(=C\c2ccccc2)N1`, 11.8%; that for `COc1ccc(/C=C/C(=O)NC(=S)NNC(=O)Cc2cccs2)cc1OC`, 17.9%. The result for `O=C(CCc1ccccc1)NNC(=O)c1ccc(NC(=O)c2ccccc2)cc1` reads 2.53%. Take `CSc1ccccc1C(=O)N1CCN(c2ccc(F)cc2)CC1`: the “hERG current change (%, negative = inhibition) at 10uM” value is on record as -17.5%.

Consider `COc1ccc(CCN2CC(C(=O)NCc3ccccc3)CCC2=O)cc1` (stereo not drawn), for which the “hERG current change (%, negative = inhibition) at 10uM” value was -8.79%.

Take `N#Cc1c(N)oc(-c2ccco2)c1-c1ccco1`: the “hERG current change (%, negative = inhibition) at 10uM” value amounted to 1.98%.

Take `COc1cccc(-n2c(CNc3ccc(F)cc3)nnc2SCC(N)=O)c1`: the “hERG current change (%, negative = inhibition) at 10uM” value is listed as -11.8%. The result for `Cc1cc2c(cc1C)C(c1cc(Br)ccc1F)CC(=O)N2` (stereo not drawn) reads 8.78%. For the compound `CCOC(=O)c1c(NC(=O)c2cccs2)sc(C)c1CC`, the “hERG current change (%, negative = inhibition) at 10uM” value is on record as 2.45%. The result for `COc1ccc(C(=O)NCc2nnc(SCC(=O)N3CCCCC3)o2)cc1` reads 29.8%. The result for `CCOC(=O)c1sc(N(Cc2ccccc2)C(=O)CCl)nc1C` reads -6.21%; that for `CCN1CCN(Cc2ccc(NC(=O)c3cc(NC(=O)C(=O)c4c[nH]c5ccccc45)cc(OC)c3)cc2C(F)(F)F)CC1`, 8.1%. For the compound `COc1ccc(-c2csc(CCn3nc(C)cc3C)n2)cc1`, the “hERG current change (%, negative = inhibition) at 10uM” value is 4.1%. Take `CCC(NC(=O)c1ccccc1NC(=O)c1ccccc1)C(=O)OC` (stereo not drawn): the “hERG current change (%, negative = inhibition) at 10uM” value is 11.3%. The result for `O=C(c1ccco1)N1CCCC(c2nc3c(nnn3Cc3cccc(Cl)c3)c(=O)[nH]2)C1` (stereo not drawn) reads -54.5%; that for `COc1ccc(CCNC(=O)Cn2nc(C)n3nc(-c4ccccc4)cc3c2=O)cc1OC`, 2%.

Take `CCOc1cc(/C=N/NC(=O)c2cccnc2)ccc1OCC(=O)N(C)C`: the “hERG current change (%, negative = inhibition) at 10uM” value is 19.3%. Regarding `O=CNc1ccc(OP(=O)(Oc2ccccc2)Oc2ccccc2)cc1`, the “hERG current change (%, negative = inhibition) at 10uM” value is reported as -61.7%. Consider `COCCNC(=O)CCc1c(C)nc2c(c(C)nn2-c2ccc(C)c(C)c2)c1C`, for which the “hERG current change (%, negative = inhibition) at 10uM” value is listed as -3.85%. Regarding `Cn1cnc([N+](=O)[O-])c1Sc1ccc(Br)cc1`, the “hERG current change (%, negative = inhibition) at 10uM” value worked out at -20%. With `N#CC(c1ccc(Cl)nn1)c1c(F)cccc1Cl` (stereo not drawn), the “hERG current change (%, negative = inhibition) at 10uM” value was determined as 9.59%.

For `O=c1cccc2n1C[C@@H]1C[C@@H]2CN(CC(O)c2ccc([N+](=O)[O-])cc2)C1` (stereo partly drawn), the “hERG current change (%, negative = inhibition) at 10uM” value is -49%.

As for `Cn1nc(C(C)(C)C)cc1C(=O)NNC(=O)c1ccccc1Cl`, the “hERG current change (%, negative = inhibition) at 10uM” value is listed as 14.1%. The result for `Cc1ccc(C(=O)CSc2nc(N)cc(=O)[nH]2)cc1` reads 2.68%; that for `C=CCN(CC=C)CC(O)CN(c1cc([N+](=O)[O-])ccc1OC)S(=O)(=O)c1ccccc1` (stereo not drawn), -10.7%. The result for `CN1CCN(C(=O)/C=C\c2ccc(Cl)cc2)CC1` reads -41%; that for `CCOC(=O)c1ccc(NC(=O)CN2C(=O)NC3(CCCCCCC3)C2=O)cc1`, -7.35%. The result for `Fc1ccc(C2c3[nH]c4ccccc4c3CCN2CCCn2cccn2)cc1` (stereo not drawn) reads -70.1%; that for `Cc1cc(N2CCN(c3cccc(C(F)(F)F)c3)CC2)n2nc(C)nc2n1`, -61.9%; that for `Cc1ccc(-c2csc3ncnc(N4CCN(C(=O)c5ccco5)CC4)c23)cc1`, -89.9%.

Regarding `Cc1ccc(Cl)cc1N1CCN(Cc2nnnn2Cc2ccco2)CC1`, the “hERG current change (%, negative = inhibition) at 10uM” value was -37.9%. The result for `COc1ccc(-n2nc(C(=O)NCC(=O)NCCCN3CCCCCC3)c3ccccc3c2=O)cc1Cl` reads -56%; that for `Cn1c(=O)c(=O)n(C)c2cc(S(=O)(=O)CCC(=O)NCc3ccccc3)ccc21`, 20%; that for `COc1ccc(S(=O)(=O)Nc2cc(C(C)C)c(O)cc2C)cc1`, -2.38%.

Turning to `CCCc1cc(=O)oc2cc(OCC(=O)N3CCC(C(N)=O)CC3)ccc12`, the “hERG current change (%, negative = inhibition) at 10uM” value is given as -6.67%. The result for `CCN(CC)S(=O)(=O)c1ccc(C(=O)NC2CN3CCC2CC3)cc1` (stereo not drawn) reads 25.6%; that for `O=C(NCC(c1cccnc1)N1CCN(c2ccc(F)cc2)CC1)c1ccccc1` (stereo not drawn), -40.2%; that for `C=CCc1ccc(OCCCCN2CC(C)CC(C)C2)c(OC)c1.O=C(O)C(=O)O` (stereo not drawn), -67%.

For `CCCCn1cnc2c(c(-c3ccccc3)c(-c3ccccc3)n2Cc2ccco2)c1=N`, the “hERG current change (%, negative = inhibition) at 10uM” value is given as -75.1%. On to `Cl.O=C(Nc1cccc(C(F)(F)F)c1)c1cccnc1N1CCN(c2ccccc2)CC1`, for which the “hERG current change (%, negative = inhibition) at 10uM” value is reported as 7.25%.

With `Cn1c(=O)c2c(nc(N/N=C/c3cccnc3)n2Cc2ccccc2)n(C)c1=O`, the “hERG current change (%, negative = inhibition) at 10uM” value is listed as -51.2%.

For `CCc1ccc(-c2csc3[n+]2CCN3C(C)=O)cc1.[Br-]`, the “hERG current change (%, negative = inhibition) at 10uM” value is -29.1%. As for `CCn1cc(C(=O)N2CCN(c3ccc([N+](=O)[O-])cc3)CC2)c(=O)c2ccc(C)nc21`, the “hERG current change (%, negative = inhibition) at 10uM” value is -70.9%. As to `COCCNCCCCOc1ccccc1-c1ccccc1.O=C(O)C(=O)O`, the “hERG current change (%, negative = inhibition) at 10uM” value is listed as -27.5%. The result for `CCOC(=O)c1c(C)[nH]c(C(=O)COC(=O)CN2C(=O)C3CCCCC3C2=O)c1C` (stereo not drawn) reads -16.8%; that for `Cc1cc(C)cc(COc2ccc3c(C)c(CC(=O)O)c(=O)oc3c2C)c1`, -41.4%. For `Cc1ccccc1-c1noc(-c2ccc(Cl)cc2)n1`, the “hERG current change (%, negative = inhibition) at 10uM” value is reported as 25.1%. In the case of `CC1=C(C(=O)Nc2ccccc2)C(c2cccs2)NC(=O)N1` (stereo not drawn), the “hERG current change (%, negative = inhibition) at 10uM” value is 15.6%.

Regarding `Cc1cccc(-c2nnc(SCC#N)n2-c2cccc(Cl)c2)c1`, the “hERG current change (%, negative = inhibition) at 10uM” value is recorded as -62.5%. The result for `CC(C)c1ccc2oc(=O)cc(CN3CCCCC3)c2c1` reads -12.8%.

Take `COc1ccc([N+](=O)[O-])cc1NC(=O)CSCc1ccccc1C`: the “hERG current change (%, negative = inhibition) at 10uM” value is given as -7.85%. The result for `CCOCCN1CCN(c2nnc3n2-c2ccc(Cl)cc2C(c2ccccc2Cl)=NC3)CC1.O=CO` reads -76.5%. On to `O=C(O)c1ccccc1-c1cc2ccccc2[nH]1`, for which the “hERG current change (%, negative = inhibition) at 10uM” value is 19.7%. For `CC(=O)c1cccc(OCc2cc(C(=O)N(C)C(C)c3ccccn3)no2)c1` (stereo not drawn), the “hERG current change (%, negative = inhibition) at 10uM” value is listed as -4.32%. In the case of `Cc1cccc(OC(C)C(=O)Nc2ccccc2C(=O)N2CCCCC2)c1` (stereo not drawn), the “hERG current change (%, negative = inhibition) at 10uM” value came to -0.472%.

Turning to `CN(C)S(=O)(=O)N1CCC(CO)(CCc2ccccc2)CC1`, the “hERG current change (%, negative = inhibition) at 10uM” value turned out to be -8.86%.

Consider `O=C(Nc1ccccc1)OCc1cn(-c2ccc(Cl)cc2)nn1`, for which the “hERG current change (%, negative = inhibition) at 10uM” value is on record as 22.3%. Take `CCn1c(SCC(=O)NCc2cccs2)nnc1-c1cccs1`: the “hERG current change (%, negative = inhibition) at 10uM” value turned out to be -20.9%. As for `O=C(Cc1ccccc1[N+](=O)[O-])N1CCN(c2ccccc2F)CC1`, the “hERG current change (%, negative = inhibition) at 10uM” value was 3.23%. Take `CC(=O)N1CCN(CC(=O)Nc2ccc(C)c(F)c2)CC1.Cl`: the “hERG current change (%, negative = inhibition) at 10uM” value is reported as 0.314%.
